# Experimental data published in PubChem BioAssay.
# Where “and” joins values, the source holds several entries; their conditions need not be identical. Equal entries are not always repeated. Records with an inconclusive call do not appear. For some assays here: Results with a measured potency or affinity are listed apart. Calls of active or inactive are those of the source. Unless noted, how the calls were made is not given here.
# Columns and labels:
# [1] = differential killing of epithelial or mesenchymal cells, primary screen, imaging, PC-3E GFP, TEM4-18 mCherry, co-culture (AID 1345086;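 active means compounds killing one labelled cell type while sparing the other, by normalised counts and ratio limits, not self-fluorescent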;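 on all read-outs here: cells exposed to compound for 72 h before imaging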;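 on red/green cell ratio (normalised): normalised mesenchymal count divided by normalised epithelial count so high means epithelial killing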); settings: imaging cell counts, at 1 µM; for red/green cell ratio (normalised): actives lie on both sides
# [2] = tested on: Aerobactin synthetase IucA (Klebsiella pneumoniae hvKP1); assay: Biochemical IucA enzyme inhibition primary screen of the Spectrum library (AID 1346200); settings: malachite green pyrophosphate, A620, at 8 µM, stronger effect = lower value;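 further: 100% = wells without compound and 0% = wells lacking enzyme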
# [3] = molecular target: Mitogen-activated protein kinase 7 (Homo sapiens) (UniProt Q13164); assay: ERK5 transactivation activators in reporter cells, primary screen, cell-based, HTS (AID 1508626;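 active means luciferase signal above three times the same-plate solvent-only control wells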;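 further: luciferase driven by Gal4-ERK5 fusion binding five Gal4 sites before minimal TATA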); settings: HeLa Gal4-ERK5 transactivation, 18 h, at 5 µM, stronger effect = higher value
# Mitogen-activated protein kinase 7 (Homo sapiens), sequence (Q13164 whole entry, looked up, the tested form may be a part): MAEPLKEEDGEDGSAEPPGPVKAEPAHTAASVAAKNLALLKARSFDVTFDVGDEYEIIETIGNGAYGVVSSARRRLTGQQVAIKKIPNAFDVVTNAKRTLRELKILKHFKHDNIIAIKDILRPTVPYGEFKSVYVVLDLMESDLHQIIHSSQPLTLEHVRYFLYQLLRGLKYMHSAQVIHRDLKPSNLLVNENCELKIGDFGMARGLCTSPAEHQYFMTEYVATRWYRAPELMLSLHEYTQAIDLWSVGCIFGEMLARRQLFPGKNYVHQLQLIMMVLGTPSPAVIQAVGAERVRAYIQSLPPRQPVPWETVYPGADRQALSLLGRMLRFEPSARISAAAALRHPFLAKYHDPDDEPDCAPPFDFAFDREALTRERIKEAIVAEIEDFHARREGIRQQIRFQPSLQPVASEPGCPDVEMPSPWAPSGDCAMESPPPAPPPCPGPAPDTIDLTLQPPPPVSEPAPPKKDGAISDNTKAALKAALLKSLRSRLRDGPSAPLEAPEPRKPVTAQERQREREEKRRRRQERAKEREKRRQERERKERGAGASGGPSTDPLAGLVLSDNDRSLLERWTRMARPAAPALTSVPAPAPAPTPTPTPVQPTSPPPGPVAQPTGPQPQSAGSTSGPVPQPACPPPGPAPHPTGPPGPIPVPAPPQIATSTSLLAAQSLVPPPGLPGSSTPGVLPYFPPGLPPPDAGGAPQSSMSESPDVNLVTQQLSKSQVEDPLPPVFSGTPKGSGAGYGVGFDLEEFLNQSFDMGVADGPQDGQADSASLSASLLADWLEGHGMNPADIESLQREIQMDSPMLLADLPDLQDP
# [4] = circadian clock period modulators, cell-based, LOPAC library, luminescence reporter (AID 2774); settings: circadian reporter cells, at 7 µM, actives lie on both sides;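 further: values are relative to mean of DMSO wells on each plate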
# [5] = tested on: Hepatitis C virus NS3 helicase; assay: HCV NS3 helicase inhibitors, primary screen, biochemical, fluorescence polarization, LOPAC1280 library (AID 687035; in the data active means inhibition above about 37%); settings: Purified HCV NS3 helicase, Cy5-dT15 ssDNA binding fluorescence polarization; stronger effect = higher value; concentration not given here
# [6] = Cy5 fluorescence quenching or enhancement artefacts, artefact control for HCV NS3 helicase inhibitor project, biochemical, LOPAC1280 (AID 687037); settings: Cy5-DNA-NS3h complex fluorescence interference counterscreen
# [7] = tested on: Aerobactin synthetase IucA (Klebsiella pneumoniae); assay: IucA aerobactin synthetase inhibitors, biochemical, Tocris library, absorbance (AID 1345561); settings: purified IucA enzyme assay, absorbance (OD) read-out; stronger effect = lower value; concentration not given here;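 further: 100% = enzyme without compound and 0% = no enzyme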
# [8] = tested on: Aerobactin synthetase IucA (Klebsiella pneumoniae, hypervirulent); assay: IucA enzyme inhibition, biochemical, LOPAC library, absorbance readout (AID 1346212); settings: IucA enzyme assay, absorbance (OD) readout; stronger effect = lower value; concentration not given here;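 further: 100% = no compound wells and 0% = no enzyme wells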
# [9] = sensitizers of A549 cells to miR-34 induction, primary screen, imaging, A549 dox-inducible miR-34, nuclei and caspase counts (AID 1347080;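 active means compounds whose cell count with miR-34 switched on is under 0.7 times the count with it off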); settings: A549 miR-34 inducible, Hoechst nuclei count, 48 h
# [10] = inhibitors of Cryptococcus chitosan production, flow cytometry, Cibacron Brilliant Red staining (AID 1347148); settings: Cryptococcus neoformans chitosan, stronger effect = lower value; at 10 µM unless noted;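 further: compound exposure lasted three days at 37 degrees C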
# [11] = phospholipid biosynthesis inhibitors in animal cells, primary screen, cell-based, LOPAC library, screen 4 (AID 1347384); settings: phospholipid biosynthesis inhibition screen, at 10 µM
# [12] = viability rescue of complex I mutant cybrids, primary screen, cell-based, galactose medium, ATP luminescence (AID 1645843;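 active means z-score of at least 1.8 in each of two replicates, scored against plate mean and spread of sample wells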;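 further: positive z means more ATP and so rescue of galactose-driven cybrid death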); settings: complex I mutant cybrid cells, 72 h, stronger effect = higher value
# [13] = molecular target: ATP-dependent translocase ABCB1 (Homo sapiens) (UniProt P08183); assay: MDR1 (ABCB1) efflux transporter inhibition, cell-based (AID 377; in the data active means fluorescence slope change above about 50%); settings: MDR1-expressing cells, fluorescent substrate accumulation slope; stronger effect = higher value; concentration not given here
# ATP-dependent translocase ABCB1 (Homo sapiens), sequence (P08183 whole entry, looked up): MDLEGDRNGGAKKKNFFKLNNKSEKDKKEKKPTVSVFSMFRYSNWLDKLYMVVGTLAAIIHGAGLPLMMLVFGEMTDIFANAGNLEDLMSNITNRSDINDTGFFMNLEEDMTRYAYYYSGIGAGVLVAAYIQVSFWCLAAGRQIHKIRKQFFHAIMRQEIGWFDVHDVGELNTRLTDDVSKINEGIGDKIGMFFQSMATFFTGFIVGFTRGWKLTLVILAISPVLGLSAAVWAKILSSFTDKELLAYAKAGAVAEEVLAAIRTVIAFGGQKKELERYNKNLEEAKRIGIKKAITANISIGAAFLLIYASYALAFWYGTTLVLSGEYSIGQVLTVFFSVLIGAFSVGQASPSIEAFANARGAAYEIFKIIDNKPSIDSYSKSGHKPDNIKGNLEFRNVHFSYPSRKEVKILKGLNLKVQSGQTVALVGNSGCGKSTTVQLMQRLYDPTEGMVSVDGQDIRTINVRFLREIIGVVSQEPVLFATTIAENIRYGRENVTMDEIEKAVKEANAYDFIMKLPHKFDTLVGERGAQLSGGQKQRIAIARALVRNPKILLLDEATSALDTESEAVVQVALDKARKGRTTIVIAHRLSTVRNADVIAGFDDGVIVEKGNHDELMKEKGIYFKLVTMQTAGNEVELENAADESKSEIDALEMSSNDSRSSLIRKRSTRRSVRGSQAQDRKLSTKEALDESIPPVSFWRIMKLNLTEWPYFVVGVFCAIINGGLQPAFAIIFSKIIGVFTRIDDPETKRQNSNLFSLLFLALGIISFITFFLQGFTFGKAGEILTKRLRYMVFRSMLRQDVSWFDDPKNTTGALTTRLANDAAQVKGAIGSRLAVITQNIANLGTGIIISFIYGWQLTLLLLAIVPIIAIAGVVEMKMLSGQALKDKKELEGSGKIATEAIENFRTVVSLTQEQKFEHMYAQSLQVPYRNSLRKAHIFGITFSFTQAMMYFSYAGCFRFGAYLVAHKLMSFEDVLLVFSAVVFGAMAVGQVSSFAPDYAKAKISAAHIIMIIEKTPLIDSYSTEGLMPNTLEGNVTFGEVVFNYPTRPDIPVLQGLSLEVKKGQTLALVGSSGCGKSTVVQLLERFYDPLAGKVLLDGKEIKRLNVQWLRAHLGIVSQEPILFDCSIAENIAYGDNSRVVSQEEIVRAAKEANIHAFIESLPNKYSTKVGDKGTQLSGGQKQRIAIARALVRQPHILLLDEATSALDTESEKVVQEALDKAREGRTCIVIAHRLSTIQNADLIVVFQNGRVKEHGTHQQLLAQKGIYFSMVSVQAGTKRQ
# [14] = hESC survival regulators, cell-based (AID 493140); settings: human embryonic stem cell survival screen; stronger effect = higher value;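 further: cells exposed to compounds for four days before counting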
# [15] = liver-stage malaria parasite growth inhibition, primary screen, cell-based, HepG2, luciferase luminescence, HepG2 viability (AID 624349; in the data active means parasite load remaining mostly below about 12%, no sharp cut-off; inactive means mostly above about 10%;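 further: 100% = mean of DMSO negative control wells on the same plate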); settings: P. berghei liver stage in HepG2, luciferase luminescence, concentration not given here; parasite load remaining: stronger effect = lower value; viability: measured here: HepG2 viability without parasites
# [16] = polyglutamine-triggered caspase-3 activation inhibitors, cell-based (AID 1583); settings: polyglutamine-induced caspase-3 activation, cell assay; stronger effect = higher value;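 tested at 10 µM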
# [17] = suppressors of polyQ aggregation in yeast, 75Q-TubU reporter (AID 1593); settings: Yeast 75Q polyglutamine aggregation reporter
# [18] = rescue of polyQ-huntingtin neuronal dysfunction in worms, whole organism, C. elegans mechanosensory neurons, N-terminal huntingtin (AID 1599); settings: touch response, stronger effect = higher value
# [19] = inhibitors of mitochondrial cytochrome c release, biochemical, purified mitochondria (AID 1603); settings: stronger effect = lower value;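 further: mouse liver mitochondria challenged with calcium chloride; signal normalized to the plate average as 100%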
# [20] = inhibitors of polyQ protein aggregation (AID 1604); settings: polyglutamine-induced protein aggregation inhibition assay; stronger effect = higher value; tested at 2.5 µM
# [21] = enhancers of glutamate uptake in motor neurons, MN-1 cell line (AID 1612); settings: MN-1 motor neuron cells, stronger effect = higher value;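 further: tested at 1 µM final; 0% = mean of DMSO vehicle wells on each plate; positive means more glutamate uptake than control and negative means less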
# [22] = suppressors of polyglutamine aggregation in yeast, 75Q-TubH (AID 1616); settings: S. cerevisiae 75Q-TubH polyglutamine aggregation suppression; stronger effect = higher value
# [23] = reducers of polyQ inclusions in PC12 cells, cell-based, NGF-treated PC12, GFPQ80 (AID 1614); settings: PC12 NGF-treated GFP-polyQ80 inclusion reduction;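 further: lower means fewer inclusions and 0 means no inclusions at all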
# [24] = molecular target: NAD(+) hydrolase SARM1 (Homo sapiens) (UniProt Q6SZW1); assay: SARM1 TIR NADase inhibitors, cell lysate, NAD-Glo luminescence (AID 1508614;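 active means compound whose remaining NAD level is above about 45 nM, limit read from the data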); settings: SAM-TIR HEK293T lysate NADase, at 1 µM, stronger effect = higher value
# NAD(+) hydrolase SARM1 (Homo sapiens), sequence (Q6SZW1 whole entry, looked up): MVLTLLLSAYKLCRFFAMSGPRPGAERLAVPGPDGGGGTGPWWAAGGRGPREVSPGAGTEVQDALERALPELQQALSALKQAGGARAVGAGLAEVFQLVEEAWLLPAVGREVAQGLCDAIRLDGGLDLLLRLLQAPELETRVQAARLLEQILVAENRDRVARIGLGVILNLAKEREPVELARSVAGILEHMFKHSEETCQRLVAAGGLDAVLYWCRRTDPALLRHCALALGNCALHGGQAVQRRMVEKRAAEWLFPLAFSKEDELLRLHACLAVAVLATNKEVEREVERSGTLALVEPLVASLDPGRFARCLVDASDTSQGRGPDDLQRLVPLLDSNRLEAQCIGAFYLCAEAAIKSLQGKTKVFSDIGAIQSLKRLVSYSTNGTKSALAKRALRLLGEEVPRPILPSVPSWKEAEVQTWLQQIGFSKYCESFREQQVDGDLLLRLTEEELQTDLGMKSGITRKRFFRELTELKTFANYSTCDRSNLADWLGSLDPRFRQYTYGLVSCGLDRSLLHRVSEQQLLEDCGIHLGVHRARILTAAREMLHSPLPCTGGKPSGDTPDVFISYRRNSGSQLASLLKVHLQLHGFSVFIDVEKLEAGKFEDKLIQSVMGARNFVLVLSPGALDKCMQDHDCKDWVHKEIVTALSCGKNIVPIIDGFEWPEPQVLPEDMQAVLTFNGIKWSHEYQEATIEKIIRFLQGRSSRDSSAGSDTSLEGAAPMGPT
# [25] = survival rescue of mitochondrial mutant cells in low glucose, primary screen, MELAS cybrids, Rieske KO mouse fibroblasts, CellTiter-Glo (AID 1508586;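 active means mean z-score across replicates of 1.96 or higher in either the MELAS or the Rieske mutant cell line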;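 further: z relative to plate mean and SD of compound and empty wells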)
# [26] = counts scaled to control wells, 1 = unselective
# [27] = measured here: epithelial PC-3E GFP cell survival
# [28] = measured here: mesenchymal TEM4-18 mCherry cell survival
# [29] = measured here: relative caspase fold change +Dox/-Dox
# [30] = measured here: total cells with miR-34 induction, stronger effect = lower value
# [31] = measured here: total cells without miR-34 induction
# [32] = stronger effect = lower value, cell number ratio, induced over uninduced
smiles,measurement,setting,value
Cc1cc(OC(=O)N2CCCCC2)c(C(C)C)cc1[N+](C)(C)C,red/green cell ratio (normalised),[1]; [26],0.97 (inactive)
same,normalised cell number,[1]; [27],1.16
same,normalised cell number,[1]; [28],1.13
same,activity remaining,[2],125% (inactive)
same,luciferase signal,[3],48 AU (inactive)
c1ccc2c(c1)[I+]c1ccccc1-2,period change,[4],-1.22 h (inactive)
same,inhibition,[5],-5% (inactive)
same,fluorescence ratio (interference),[6],1 (inactive)
same,remaining activity,[7],106% (inactive)
same,remaining activity,[8],103% (inactive)
same,fold change,[9]; stronger effect = lower value,1.1 (inactive) and 0.717 (inactive) and 0.928 (inactive)
same,fold change,[9]; [29],1.26 and 1.66 and 0.513
same,cell count,[9]; [30],1170 and 692 and 1240
same,cell count,[9]; [31],1070 and 966 and 1340
same,fold fluorescence,[10],9.07 [at 179.1 µM] (inactive)
same,outcome,[11],active
same,z-score,[12],-1.03 (inactive) and -1.25 (inactive)
C[C@@H](N)Cc1cnc[nH]1,period change,[4],-0.03 h (inactive)
same,inhibition,[5],-1% (inactive)
same,fluorescence ratio (interference),[6],1 (inactive)
same,remaining activity,[7],120% (inactive)
same,remaining activity,[8],105% (inactive)
same,fold change,[9]; stronger effect = lower value,0.943 (inactive)
same,fold change,[9]; [32],1.02 (inactive)
same,fold change,[9]; [29],0.922 and 0.657
same,cell count,[9]; [30],9840 and 7980
same,cell count,[9]; [31],10400 and 7800
same,outcome,[11],inactive
same,z-score,[12],0.195 (inactive) and -0.325 (inactive)
CC(=O)NCCc1c[nH]c2ccccc12,period change,[4],0.04 h (inactive)
same,inhibition,[5],-3% (inactive)
same,fluorescence ratio (interference),[6],0.9 (inactive)
same,remaining activity,[7],90.2% (inactive)
same,remaining activity,[8],105% (inactive)
same,fold change,[9]; stronger effect = lower value,1.01 (inactive) and 0.947 (inactive)
same,fold change,[9]; [29],0.736 and 0.687
same,cell count,[9]; [30],10200 and 9110
same,cell count,[9]; [31],10200 and 9620
same,outcome,[11],inactive
same,z-score,[12],0.505 (inactive) and 0.035 (inactive)
COc1cc2c(c(OC)c1OC)-c1ccc(O)c(=O)cc1C(N)CC2 (stereo not drawn),fluorescence slope change,[13],63.7% (active)
same,survival,[14],6 (inactive)
same,parasite load remaining,[15],59.8% (inactive)
same,viability,[15],94.7%
same,red/green cell ratio (normalised),[1],0.78 (inactive)
same,normalised cell number,[1]; [27],1.21
same,normalised cell number,[1]; [28],0.95
CC(C)(C)c1o[nH]c(=O)c1CC(N)C(=O)O (stereo not drawn),period change,[4],-0.635 h (inactive)
same,inhibition,[5],-1% (inactive)
same,fluorescence ratio (interference),[6],1 (inactive)
same,remaining activity,[7],108% (inactive)
same,remaining activity,[8],110% (inactive)
same,fold change,[9]; stronger effect = lower value,1 (inactive) and 0.891 (inactive)
same,fold change,[9]; [29],1.8 and 0.776
same,cell count,[9]; [30],10700 and 8780
same,cell count,[9]; [31],10700 and 9850
same,outcome,[11],inactive
same,z-score,[12],-0.285 (inactive) and -0.155 (inactive)
NCc1cc(=O)[nH]o1,period change,[4],-0.1 h (inactive)
same,inhibition,[5],-3% (inactive)
same,fluorescence ratio (interference),[6],1 (inactive)
same,remaining activity,[7],112% (inactive)
same,remaining activity,[8],89% (inactive)
same,fold change,[9]; stronger effect = lower value,0.974 (inactive)
same,fold change,[9]; [32],0.899 (inactive)
same,fold change,[9]; [29],1.71 and 1.62
same,cell count,[9]; [30],10400 and 8970
same,cell count,[9]; [31],10700 and 9980
same,outcome,[11],inactive
same,z-score,[12],0.465 (inactive) and -0.045 (inactive)
C[C@]12CCC(=O)C=C1CCC1C2CC[C@@]2(C)C1CC[C@@H]2O (stereo partly drawn),inhibition,[16],-4.21%
same,score,[17],-1.11
same,rescue above control,[18],4.25
same,cytochrome c release ratio,[19],1.03
same,inhibition of aggregation,[20],-1.96%
same,glutamate uptake change,[21],18.8%
same,aggregation suppression score,[22],-0.43
same,parasite load remaining,[15],68.4% (inactive)
same,viability,[15],110%
same,red/green cell ratio (normalised),[1],1.12 (inactive)
same,normalised cell number,[1]; [27],0.76
same,normalised cell number,[1]; [28],0.85
same,fold change,[9]; stronger effect = lower value,0.943 (inactive)
same,fold change,[9]; [29],2.07
same,cell count,[9]; [30],10700
same,cell count,[9]; [31],11300
CO[C@H]1[C@H](O)[C@@H](O[C@H]2CC[C@]3(C=O)C4CC[C@]5(C)[C@@H](C6=CC(=O)OC6)CC[C@]5(O)C4CC[C@@H]3C2)O[C@@H](C)[C@@H]1O (stereo partly drawn),score,[17],1.12
same,rescue above control,[18],-6.49
same,cytochrome c release ratio,[19],1.41
same,inhibition of aggregation,[20],0%
same,glutamate uptake change,[21],3.74%
same,inclusion score,[23],0.5
same,aggregation suppression score,[22],1.22
same,parasite load remaining,[15],56.4% (inactive)
same,viability,[15],41.4%
same,red/green cell ratio (normalised),[1],0.18 (inactive)
same,normalised cell number,[1]; [27],0.18
same,normalised cell number,[1]; [28],0.03
CCC1(CC)C(=O)NC(=O)NC1=O,red/green cell ratio (normalised),[1],0.85 (inactive)
same,normalised cell number,[1]; [27],0.92
same,normalised cell number,[1]; [28],0.78
same,remaining NAD,[24],10 nM (inactive)
CCCN(CCC)C1Cc2cc(OC)c(OC)cc2C1,period change,[4],-0.045 h (inactive)
same,inhibition,[5],-2% (inactive)
same,fluorescence ratio (interference),[6],1 (inactive)
same,remaining activity,[7],120% (inactive)
same,remaining activity,[8],106% (inactive)
same,fold change,[9]; stronger effect = lower value,0.979 (inactive) and 0.907 (inactive)
same,fold change,[9]; [29],0.924 and 0.563
same,cell count,[9]; [30],9280 and 9110
same,cell count,[9]; [31],9480 and 10000
same,outcome,[11],inactive
same,z-score,[12],0.43 (inactive) and 0.01 (inactive)
CC(N)Cc1c[nH]c2ccc(O)cc12 (stereo not drawn),period change,[4],-0.08 h (inactive)
same,inhibition,[5],-7% (inactive)
same,fluorescence ratio (interference),[6],0.9 (inactive)
same,remaining activity,[7],105% (inactive)
same,remaining activity,[8],122% (inactive)
same,fold change,[9]; stronger effect = lower value,1.02 (inactive) and 0.98 (inactive)
same,fold change,[9]; [29],1.63 and 0.84
same,cell count,[9]; [30],11100 and 9190
same,cell count,[9]; [31],10900 and 9370
same,outcome,[11],inactive
same,z-score,[12],0.365 (inactive) and 0.08 (inactive)
CN1CCC(c2c[nH]c3ccc(O)cc23)CC1,period change,[4],-0.16 h (inactive)
same,inhibition,[5],-2% (inactive)
same,fluorescence ratio (interference),[6],1 (inactive)
same,remaining activity,[7],116% (inactive)
same,remaining activity,[8],119% (inactive)
same,fold change,[9]; stronger effect = lower value,1.01 (inactive)
same,fold change,[9]; [32],0.949 (inactive) and 0.908 (inactive)
same,fold change,[9]; [29],1.73 and 0.894 and 0.857
same,cell count,[9]; [30],10800 and 7640 and 9030
same,cell count,[9]; [31],10700 and 8050 and 9950
same,outcome,[11],inactive
same,z-score,"[25]; MELAS cybrid survival, CellTiter-Glo 48 h, stronger effect = higher value",-0.212 (inactive)
same,z-score,"[25]; Rieske KO mouse fibroblast survival, CellTiter-Glo 72 h",-0.062
same,z-score,[12],0.06 (inactive) and -0.325 (inactive)
CCNC1(c2cccs2)CCCCC1=O (stereo not drawn),survival,[14],13.6 (inactive)
same,parasite load remaining,[15],136% (inactive)
same,viability,[15],77%
same,red/green cell ratio (normalised),[1],0.77 (inactive)
same,normalised cell number,[1]; [27],1.37
same,normalised cell number,[1]; [28],1.05
same,fold change,[9]; stronger effect = lower value,0.914 (inactive)
same,fold change,[9]; [29],0.59
same,cell count,[9]; [30],8750
same,cell count,[9]; [31],9570
same,remaining NAD,[24],10 nM (inactive)
C[C@]12CC[C@H](OC3OC(O)C(O)C(O)C3O)C=C1CCC1C2CC[C@]2(C)[C@@H](c3ccc(=O)oc3)CC[C@]12O (stereo partly drawn),parasite load remaining,[15],-0.075% (inactive)
same,viability,[15],22.8%
same,red/green cell ratio (normalised),[1]; [26],0.18 (inactive)
same,normalised cell number,[1]; [27],0.18
same,normalised cell number,[1]; [28],0.03
same,fold change,[9]; [32],0.742 (inactive)
same,fold change,[9]; [29],0.885
same,cell count,[9]; [30],150
same,cell count,[9]; [31],202
